From PubChem BioAssay (Tox21) come the findings set out here.

Test [1] in a line: Caspase-3/7 induction in HepG2 cells by small molecules, qHTS assay (AID 1346978). Note: nearly all actives have a fitted effect of over 15% in size. The gist of the method: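 Wild-type HepG2 cells (2,000/well) were settled 5 h at 37 C, 5% CO2, then exposed to compounds in DMSO for 17 h. Caspase-3/7 activity was read by luminescence 30 min after adding Caspase-Glo 3/7 reagent at room temperature.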
On the technique in general: Quantitative high-throughput screening tests each substance at several concentrations.

A short description of test [2]: Caspase-3/7 induction in CHO-K1 cells by small molecules, qHTS assay (AID 1346980). Note: nearly all actives have a fitted effect of over 15% in size. The gist of the method: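 Wild-type cells were seeded at 1,500 per well and settled 5 hr at 37 C, 5% CO2, then exposed to DMSO-dissolved compounds for 17 hr. Caspase-Glo 3/7 reagent was added, and luminescence was read after 30min at room temperature.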
The nature of test [3]: Caspase-3/7 induction in HepG2 cells by small molecules, qHTS cell viability counter screen (AID 1346981). Note: nearly all actives have a fitted effect of over 30% in size. Note: potency is the fitted concentration of half-maximal effect. In a few lines:
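In this quantitative HTS counter screen, compounds delivered in DMSO were left on unmodified HepG2 cells for 16 hr at 37 C. Viability was then determined fluorometrically with CellTiter-Fluor, in parallel with caspase-3/7 induction in the same wells.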

The target in test [4] is Acetylcholinesterase (Homo sapiens) (UniProt P22303). The experiment in a line: Acetylcholinesterase (AChE) small molecule antagonists: colormetric cell-based qHTS assay (AID 1347395; calls by dose curve; note: nearly all actives have a fitted effect of over 30% in size; note: potency is the fitted concentration of half-maximal effect). The gist of the method: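 AChE inhibition read colorimetrically via DTNB–thiocholine in SH-SY5Y cells. Compound 30 min, substrate 90 min, both 37 C.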
Acetylcholinesterase (Homo sapiens), sequence (P22303 whole entry, looked up): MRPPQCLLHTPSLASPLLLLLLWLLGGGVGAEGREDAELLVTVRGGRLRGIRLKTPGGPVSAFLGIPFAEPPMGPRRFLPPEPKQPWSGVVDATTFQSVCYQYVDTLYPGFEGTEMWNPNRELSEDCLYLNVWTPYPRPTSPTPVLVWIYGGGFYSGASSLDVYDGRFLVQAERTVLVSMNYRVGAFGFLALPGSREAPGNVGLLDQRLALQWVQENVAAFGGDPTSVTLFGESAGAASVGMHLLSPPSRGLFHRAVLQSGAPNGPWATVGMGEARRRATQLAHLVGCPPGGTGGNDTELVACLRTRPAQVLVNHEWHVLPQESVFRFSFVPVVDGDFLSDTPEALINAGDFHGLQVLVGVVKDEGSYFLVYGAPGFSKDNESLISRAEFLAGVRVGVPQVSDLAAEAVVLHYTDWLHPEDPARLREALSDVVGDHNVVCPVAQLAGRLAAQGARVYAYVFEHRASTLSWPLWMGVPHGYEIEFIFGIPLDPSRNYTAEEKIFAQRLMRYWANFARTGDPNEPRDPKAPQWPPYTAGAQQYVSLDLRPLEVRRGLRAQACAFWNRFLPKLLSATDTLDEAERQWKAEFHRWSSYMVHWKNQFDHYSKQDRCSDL
The target is the same in test [5]. In words: Acetylcholinesterase (AChE) small molecule antagonists: enzyme-based qHTS assay (AID 1347397; calls by dose curve; note: nearly all actives have a fitted effect of over 55% in size; note: potency is the fitted concentration of half-maximal effect). The conditions noted are these: Potency: AChE enzyme activity inhibition. The gist of the method: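 Compound or DMSO vehicle was pin-transferred onto recombinant human AChE (50 mU/mL as dispensed) and left 30 min at room temperature. Acetylthiocholine with DTNB then started the reaction, read colorimetrically 10 min later.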

Test [6] has the same target. In words: Acetylcholinesterase (AChE) small molecule antagonists: fluorescence cell-based qHTS assay (AID 1347398; calls by dose curve; note: nearly all actives have a fitted effect of over 50% in size). Conditions: Potency: AChE activity. In a few lines:
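Using neuroblastoma SH-SY5Y cells as the enzyme source, test chemicals are preincubated 30 min at 37 C; AChE-driven acetylthiocholine cleavage is then quantified by thiocholine-dependent Thiolite Green fluorescence after 40 min at room temperature.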

The target is the same in test [7]. The experiment in a line: Acetylcholinesterase (AChE) small molecule antagonists: enzyme-based qHTS assay with human liver microsomes (AID 1347399; calls by dose curve; note: nearly all actives have a fitted effect of over 60% in size; note: potency is the fitted concentration of half-maximal effect). The conditions noted are these: Potency: qHTS inhibition. The gist of the method: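 Recombinant human AChE (50 mU/mL in the enzyme mix) and human liver microsomes (0.25 mg/mL final) were preincubated with compound and NADPH (0.25 mg/mL final) for 30 min at 37 C. Acetylthiocholine/DTNB was then added; thiocholine was read colorimetrically after 10 min at room temperature.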

Test [8] addresses Cytochrome P450 2D6 (Homo sapiens) (UniProt P10635). The experiment in a line: Cytochrome P450 Family 2 Subfamily D Member 6 (CYP2D6) small molecule antagonists: luciferase reporter qHTS assay (AID 1671196). Note: nearly all actives have a fitted effect of over 50% in size. Note: potency is the fitted concentration of half-maximal effect. The gist of the method:
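Test chemicals meet CYP2D6 plus proluciferin substrate (10 min, RT); NADPH regenerating solution then drives turnover for 1 h. Detection reagent halts the reaction; luminescence measured after 20 min.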

Test [9] has as its target Cytochrome P450 2C19 (Homo sapiens) (UniProt P33261). The experiment in a line: Cytochrome P450 Family 2 Subfamily C Member 19 (CYP2C19) small molecule antagonists: luciferase reporter qHTS assay (AID 1671197). Note: nearly all actives have a fitted effect of over 65% in size. Note: potency is the fitted concentration of half-maximal effect. In a few lines:
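P450-Glo CYP2C19 system: enzyme-substrate mix with compound 10 min at room temperature, then NADPH regeneration solution, 1 h at 37C. Proluciferin-to-luciferin conversion detected by luminescence after 20 min with detection reagent; ketoconazole as positive control.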

The target in test [10] is Voltage-gated inwardly rectifying potassium channel KCNH2 (Homo sapiens) (UniProt Q12809). The experiment in a line: Human Ether-a-go-go-Related Gene (hERG) channel small molecule antagonists: fluorescence cell-based qHTS assay (AID 1671200).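 Note: hERG-expressing U2OS cells given a thallium stimulus after FluxOR II dye loading; series mostly up to about 77 µM; nearly all actives have a fitted effect of over 50% in size.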 The gist of the method: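 Kinetic two-minute fluorescence traces, sampled at 1 s, were collected following thallium stimulus of U2OS cells (1000 per well) that had been cultured overnight at 37 C and loaded with FluxOR II.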
Voltage-gated inwardly rectifying potassium channel KCNH2 (Homo sapiens), sequence (Q12809 whole entry, looked up): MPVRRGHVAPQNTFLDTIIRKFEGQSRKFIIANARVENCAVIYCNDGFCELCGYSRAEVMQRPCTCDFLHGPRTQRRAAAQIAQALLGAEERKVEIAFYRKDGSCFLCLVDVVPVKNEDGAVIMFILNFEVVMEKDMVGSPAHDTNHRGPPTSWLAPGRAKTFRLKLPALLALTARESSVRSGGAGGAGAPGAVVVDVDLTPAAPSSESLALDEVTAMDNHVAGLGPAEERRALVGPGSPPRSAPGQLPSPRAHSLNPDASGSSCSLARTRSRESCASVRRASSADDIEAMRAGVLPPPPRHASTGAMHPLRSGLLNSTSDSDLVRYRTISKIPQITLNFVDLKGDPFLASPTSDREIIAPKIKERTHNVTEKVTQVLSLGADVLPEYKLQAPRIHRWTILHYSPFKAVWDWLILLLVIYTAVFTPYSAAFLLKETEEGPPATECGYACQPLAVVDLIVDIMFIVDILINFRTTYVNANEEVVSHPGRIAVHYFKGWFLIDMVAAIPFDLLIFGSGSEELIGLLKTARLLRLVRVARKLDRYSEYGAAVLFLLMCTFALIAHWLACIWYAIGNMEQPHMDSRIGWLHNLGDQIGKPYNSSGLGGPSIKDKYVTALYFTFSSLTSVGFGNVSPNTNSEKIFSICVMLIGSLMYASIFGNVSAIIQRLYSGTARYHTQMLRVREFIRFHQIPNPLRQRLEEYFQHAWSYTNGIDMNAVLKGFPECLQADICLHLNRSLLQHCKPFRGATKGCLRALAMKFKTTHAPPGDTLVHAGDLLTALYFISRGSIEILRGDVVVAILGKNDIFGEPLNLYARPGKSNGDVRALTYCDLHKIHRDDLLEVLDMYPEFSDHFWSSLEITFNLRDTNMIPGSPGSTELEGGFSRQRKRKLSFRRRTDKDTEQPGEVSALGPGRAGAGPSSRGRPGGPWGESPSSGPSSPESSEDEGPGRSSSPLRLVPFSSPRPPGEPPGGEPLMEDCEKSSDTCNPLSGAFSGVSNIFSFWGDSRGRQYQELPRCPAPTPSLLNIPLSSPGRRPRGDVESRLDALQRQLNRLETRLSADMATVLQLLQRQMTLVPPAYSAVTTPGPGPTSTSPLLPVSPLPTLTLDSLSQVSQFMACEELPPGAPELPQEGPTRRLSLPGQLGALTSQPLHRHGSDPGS
(In general: Block of hERG is tested as a sign of cardiac risk.)

Test [11] has as its target Cytochrome P450 3A4 (Homo sapiens) (UniProt P08684). In words: Cytochrome P450 Family 3 Subfamily A Member 4 (CYP3A4) small molecule antagonists: luciferase reporter qHTS assay (AID 1671201). Note: series mostly up to about 120 µM; nearly all actives have a fitted effect of over 50% in size. The gist of the method:
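Proluciferin-to-luciferin conversion by CYP3A4, NADPH-regenerated, 1 h RT; luminescence read as RLU. Ketoconazole as control.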
On the technique in general: Reporter assays use an easily measured gene product as a stand-in for the process of interest.

Test [12] addresses Nuclear receptor subfamily 1 group I member 2 (Homo sapiens) (UniProt O75469). In words: Human pregnane X receptor (PXR) small molecule agonists, qHTS assay (AID 1346982). Note: nearly all actives have a fitted effect of over 35% in size. Note: potency is the fitted concentration of half-maximal effect. The gist of the method:
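Reporter HepG2 cells expressing PXR-Luc are cultured in charcoal-stripped FBS (5%), treated with compounds for 24 hr at 37 C, and assayed by ONE-Glo luminescence after 30 min at room temperature.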

For test [13], the target named is Cytochrome P450 1A2 (Homo sapiens) (UniProt P05177). The experiment in a line: Cytochrome P450 Family 1 Subfamily A Member 2 (CYP1A2) small molecule antagonists: luciferase reporter qHTS assay (AID 1671199). Note: nearly all actives have a fitted effect of over 50% in size. Note: potency is the fitted concentration of half-maximal effect. The gist of the method: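 Steps: enzyme-substrate mix dispensed; test compounds and furafylline control pinned in; 10 min room temperature; NADPH regeneration solution added, 1 h; reaction stopped with luciferin detection reagent; luminescence read after 20 min.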
Cytochrome P450 1A2 (Homo sapiens), sequence (P05177 whole entry, looked up): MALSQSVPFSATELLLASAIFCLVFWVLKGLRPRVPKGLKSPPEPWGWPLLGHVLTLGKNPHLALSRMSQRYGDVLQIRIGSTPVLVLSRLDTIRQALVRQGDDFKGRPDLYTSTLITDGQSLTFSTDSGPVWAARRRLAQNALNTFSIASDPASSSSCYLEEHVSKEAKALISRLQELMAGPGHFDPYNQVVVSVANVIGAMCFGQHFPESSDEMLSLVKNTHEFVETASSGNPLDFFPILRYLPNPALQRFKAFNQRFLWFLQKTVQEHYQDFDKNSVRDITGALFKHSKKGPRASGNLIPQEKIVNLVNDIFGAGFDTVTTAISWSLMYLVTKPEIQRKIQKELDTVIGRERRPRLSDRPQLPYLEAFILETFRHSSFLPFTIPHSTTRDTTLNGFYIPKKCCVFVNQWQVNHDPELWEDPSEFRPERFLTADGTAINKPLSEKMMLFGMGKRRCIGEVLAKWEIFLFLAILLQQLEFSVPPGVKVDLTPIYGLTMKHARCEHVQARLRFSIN

In test [14] the target is Cytochrome P450 2C9 (Homo sapiens) (UniProt P11712). The experiment in a line: Cytochrome P450 Family 2 Subfamily C Member 9 (CYP2C9) small molecule antagonists: luciferase reporter qHTS assay (AID 1671198). Note: nearly all actives have a fitted effect of over 50% in size. Note: potency is the fitted concentration of half-maximal effect. The gist of the method: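 CYP2C9 activity was measured with a P450-Glo proluciferin substrate. Enzyme–substrate mix was held with compound for 10 min at room temperature, then NADPH regeneration solution was added for 1 h at 37C. Luciferin product was read as luminescence.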
Cytochrome P450 2C9 (Homo sapiens), sequence (P11712 whole entry, looked up): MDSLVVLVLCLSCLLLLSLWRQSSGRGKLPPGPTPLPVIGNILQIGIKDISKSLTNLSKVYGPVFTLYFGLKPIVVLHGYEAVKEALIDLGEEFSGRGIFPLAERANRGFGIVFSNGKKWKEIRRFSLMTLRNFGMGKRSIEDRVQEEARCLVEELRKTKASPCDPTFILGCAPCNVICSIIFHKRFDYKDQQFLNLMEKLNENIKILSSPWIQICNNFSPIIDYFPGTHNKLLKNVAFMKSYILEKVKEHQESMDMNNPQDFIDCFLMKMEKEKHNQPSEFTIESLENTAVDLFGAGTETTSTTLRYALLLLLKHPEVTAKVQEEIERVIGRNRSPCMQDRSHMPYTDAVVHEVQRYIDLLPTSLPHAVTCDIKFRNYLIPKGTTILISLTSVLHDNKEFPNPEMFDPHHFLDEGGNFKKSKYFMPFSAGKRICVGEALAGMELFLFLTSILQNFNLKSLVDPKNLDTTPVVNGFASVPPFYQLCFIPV

Test [15] concerns the target Nuclear receptor subfamily 1 group I member 2 (Rattus norvegicus) (UniProt Q9R1A7). In words: Rat pregnane X receptor (rPXR) activation by small molecules, qHTS assay (AID 1346983). Note: nearly all actives have a fitted effect of over 20% in size. The conditions noted are these: rPXR luciferase reporter cells, One-Glo luminescence, 24 h; max activation: stronger effect = higher value. The gist of the method: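 Cell-based rPXR luciferase reporter assay, 2,000 cells per well, rested 5hr at 37 C before compound addition in DMSO, then 24 hr at 37 C. One-Glo reagent was added and luminescence read after 30 min at room temperature.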

Test [16] addresses Nuclear receptor subfamily 1 group I member 2 (Homo sapiens) (UniProt O75469). In words: CYP3A4 induction through human pregnane X receptor (PXR) by small molecules, qHTS assay (AID 1346984). Note: nearly all actives have a fitted effect of over 40% in size. In a few lines: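 Induction measured in HepG2-based DPX-2 cells co-expressing human PXR and a CYP3A4 promoter-driven luciferase. After a 24-hour compound exposure, cells received CYP3A4 luciferin substrate at 3uM final for 3 hours, and light output was then recorded.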

For test [17] the target is unchanged. In words: Human pregnane X receptor (PXR) activation by small molecules, qHTS assay (AID 1346985). Note: nearly all actives have a fitted effect of over 40% in size. The gist of the method:
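DPX-2 cells (HepG2 co-transfected with a PXR response element and a CYP3A4-promoter luciferase construct) were seeded at 2,000 per well, rested 5 hr at 37C, then exposed to DMSO-dissolved compounds for 24 hr. Activation was read as luciferase luminescence.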

Unmarked numbers belong to inactive results. Records with an inconclusive call do not appear. Activity calls are given as the source filed them. Unless noted, calls come from the whole dose curve; as a rule, active = well fitted curve in the direction sought with a large enough effect in the repeat runs; inconclusive = weak or mixed curves; inactive = no such curve, though single readings can be large; an effect the other way counts as inactive or inconclusive.
% is set by controls: 0 for no effect and ±100 for the full control effect.

Cytochrome P450 3A4 (Homo sapiens), sequence (P08684 whole entry, looked up): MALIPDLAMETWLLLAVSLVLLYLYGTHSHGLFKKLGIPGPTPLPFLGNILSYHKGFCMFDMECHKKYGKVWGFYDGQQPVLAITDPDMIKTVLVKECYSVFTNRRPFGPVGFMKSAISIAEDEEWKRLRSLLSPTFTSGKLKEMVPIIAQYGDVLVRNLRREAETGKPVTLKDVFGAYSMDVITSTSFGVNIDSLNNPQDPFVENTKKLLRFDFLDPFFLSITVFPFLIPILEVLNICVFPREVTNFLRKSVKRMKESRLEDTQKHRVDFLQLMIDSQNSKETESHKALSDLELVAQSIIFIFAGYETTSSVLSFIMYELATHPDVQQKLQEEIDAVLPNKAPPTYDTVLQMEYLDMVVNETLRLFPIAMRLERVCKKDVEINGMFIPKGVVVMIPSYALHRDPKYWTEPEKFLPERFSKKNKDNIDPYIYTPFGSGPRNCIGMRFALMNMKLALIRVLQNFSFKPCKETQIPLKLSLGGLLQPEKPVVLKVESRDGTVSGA
Cytochrome P450 2D6 (Homo sapiens), sequence (P10635 whole entry, looked up): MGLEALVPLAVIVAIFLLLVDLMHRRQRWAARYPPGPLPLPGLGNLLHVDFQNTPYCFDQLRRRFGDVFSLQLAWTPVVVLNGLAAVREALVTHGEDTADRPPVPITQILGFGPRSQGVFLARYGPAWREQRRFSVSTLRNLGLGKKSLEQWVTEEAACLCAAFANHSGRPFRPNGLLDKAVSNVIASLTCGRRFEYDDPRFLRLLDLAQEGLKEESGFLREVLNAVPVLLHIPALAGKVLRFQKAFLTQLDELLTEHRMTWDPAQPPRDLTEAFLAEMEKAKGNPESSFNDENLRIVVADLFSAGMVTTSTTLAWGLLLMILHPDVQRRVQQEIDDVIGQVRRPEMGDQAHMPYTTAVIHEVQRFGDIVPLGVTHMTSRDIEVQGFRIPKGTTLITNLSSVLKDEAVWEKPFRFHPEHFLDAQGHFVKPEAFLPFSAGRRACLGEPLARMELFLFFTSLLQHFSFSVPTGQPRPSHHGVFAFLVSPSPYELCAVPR
Cytochrome P450 2C19 (Homo sapiens), sequence (P33261 whole entry, looked up): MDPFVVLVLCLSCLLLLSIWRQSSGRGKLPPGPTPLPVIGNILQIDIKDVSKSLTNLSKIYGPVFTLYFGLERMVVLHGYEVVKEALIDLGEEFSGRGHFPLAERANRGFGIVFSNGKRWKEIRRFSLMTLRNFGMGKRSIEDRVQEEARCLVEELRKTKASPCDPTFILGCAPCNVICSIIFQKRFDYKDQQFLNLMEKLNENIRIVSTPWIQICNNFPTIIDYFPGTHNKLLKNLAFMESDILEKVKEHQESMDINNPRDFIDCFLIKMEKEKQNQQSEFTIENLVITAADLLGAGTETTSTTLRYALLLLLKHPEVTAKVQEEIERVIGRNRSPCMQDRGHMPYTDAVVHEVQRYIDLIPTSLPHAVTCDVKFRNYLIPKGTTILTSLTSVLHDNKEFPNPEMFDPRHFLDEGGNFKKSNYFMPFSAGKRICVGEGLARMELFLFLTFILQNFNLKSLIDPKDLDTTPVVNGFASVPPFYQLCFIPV
Nuclear receptor subfamily 1 group I member 2 (Homo sapiens), sequence (O75469 whole entry, looked up): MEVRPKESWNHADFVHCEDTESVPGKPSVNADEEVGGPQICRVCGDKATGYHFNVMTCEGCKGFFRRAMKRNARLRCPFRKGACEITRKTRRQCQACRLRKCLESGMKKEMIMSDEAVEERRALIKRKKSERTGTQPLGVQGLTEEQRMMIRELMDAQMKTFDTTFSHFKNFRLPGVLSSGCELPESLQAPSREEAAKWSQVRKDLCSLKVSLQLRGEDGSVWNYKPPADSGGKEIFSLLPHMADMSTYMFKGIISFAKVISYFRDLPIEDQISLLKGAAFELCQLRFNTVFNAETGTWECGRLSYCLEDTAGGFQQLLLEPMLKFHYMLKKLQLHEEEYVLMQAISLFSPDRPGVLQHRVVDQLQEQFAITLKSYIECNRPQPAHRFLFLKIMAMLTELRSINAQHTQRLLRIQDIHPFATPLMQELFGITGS

For `CC(C)(Cl)[N+](=O)[O-]`, the Potency entry in test [1], in test [2], in test [3], in [4], in test [5] and in [6] was “inactive” each time. In addition, the Potency result in test [7], in [8], in [10] and in test [11] was “inactive” in each case. In addition, in test [9], the Potency was 89.8 µM (active).

`O=[Se]=O`: the Potency entry in [1], in test [2], in test [12], in [6], in [7] and in [8] was “inactive” each time. Besides, the Potency entry in test [13], in test [10] and in test [11] was “inactive” throughout. Also, the Potency in test [3] was 21.5 µM (active).

As for `O=C(CBr)c1ccccc1`, the Potency entry in test [1], in [2], in test [3], in test [12], in [4] and in [6] was “inactive” throughout. The Potency entry in test [7], in test [10] and in test [11] was “inactive” each time. The results for the Potency in test [8], in test [9] and in test [13] were 2.53 µM (active), 56.7 µM (active) and 63.7 µM (active), respectively.

Turning to `N#CCc1ccccc1`, the Potency result in [1], in test [2], in [3], in test [12], in test [4] and in [5] was “inactive” in each case. Also, the Potency entry in test [6], in test [7], in test [9], in test [14], in test [10] and in [11] was “inactive” each time.

For the molecule `O=C(CBr)Nc1ccc(Cl)cc1C(=O)c1ccccc1F`, the Potency entry in test [1], in test [2], in [4], in [5], in [6] and in test [7] was “inactive” in each case. The Potency result in test [8], in [10] and in test [11] was “inactive” throughout. The Potency was 1.95 µM (active) in test [9] and 13.8 µM (active) in test [13].

`O=[N+]([O-])C(Br)(CO)CO`: the Potency result in test [1], in [2], in test [12], in test [16], in test [17] and in test [6] was “inactive” throughout. Further, the Potency result in test [8], in test [10] and in test [11] was “inactive” each time. In addition, in test [15], the max activation is -5.03%. In addition, the Potency in test [4] is 79.6 µM (active); in test [5], 63.3 µM (active); in test [7], 71 µM (active); in test [9] it was 6.33 µM (active); in [14], 5.03 µM (active); in test [13] it was 17.8 µM (active).

Regarding `O=C(O)C1(c2ccc3c(c2)OC[C@H](Cc2ccc(-c4ccccc4)cc2)[C@H]3O)CCCC1`, the Potency result in test [1], in test [2], in test [4], in [6], in test [7] and in [8] was “inactive” in each case. Moreover, the Potency result in test [13], in [10] and in test [11] was “inactive” each time. In addition, the Potency in test [14] is 71 µM (active).

With `CCCC(Cn1cncn1)c1ccc(Cl)cc1Cl` (stereo unspecified), the Potency result in test [1], in test [2], in test [4], in [6], in test [7] and in test [10] was “inactive” throughout. For the same molecule, in test [11], the Potency entry is “inactive”. Further, the Potency in test [12] was 24.3 µM (active); in [8], 31.7 µM (active); in test [9], 0.142 µM (active); in [14], 5.64 µM (active); in [13] it was 22.4 µM (active).

In the case of `C=CC(=O)OCC(C)O` (stereo unspecified), the Potency result in [1], in test [2], in test [12], in test [4], in test [5] and in test [6] was “inactive” in each case. Besides, the Potency result in test [7], in test [8], in [9], in test [14], in [10] and in test [11] was “inactive” each time.
